High-throughput results deposited in PubChem by several laboratories.
Rows were chosen to be rich in hits. Some 1.3% of all compounds tested hit in one or more screens of this group.
MEX-5 binding: C. elegans MEX-5 TCR-2 RNA binding activity. Q9XUB2. MEX-5/FITC-TCR2 RNA binding, fluorescence polarization; active compounds read low. activity score (negative = inhibition of binding), % at 10 µM. 300,000 compounds, 0.38% hits. AID 1832;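 active = inhibition past about -25% in most replicates, and total fluorescence under double the plate's negative control median, limit read from the data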;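 also: 0% = DMSO and -100% = 5 µM competing unlabeled TCR2 RNA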
E coli Lon inh: E. coli protease La inhibition | inhibition, % at 7.94 µM | AID 602123 | purified E. coli Lon protease, fluorescence polarization | 360,000 compounds, 0.42% hits; in the data active = inhibition above about 13%, passing the limit was not always enough;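 also: 0% = enzyme with probe and DMSO and 100% = no enzyme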
GLD-1 RNA inh: GLD-1-TGE RNA interaction inhibition (C. elegans). inhibition, % at 5.96 µM. Q17339. AID 2280. purified GLD-1 + fluorescein TGE RNA, fluorescence polarization. 320,000 compounds, 0.44% hits;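 active = percent inhibition above a per-plate cutoff, the plate mean of test compounds plus 3 SD, cut at about 30% in these data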;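 also: 0% = DMSO wells with GLD-1 and probe and 100% = wells lacking GLD-1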
BCLXL inh: blocks human Bcl-xL binding to Bim BH3 peptide. 320,000 compounds, 0.7% hits. GST-Bcl-xL / FITC-Bim BH3 peptide fluorescence polarization. inhibition, % at 10.9 µM;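 active = inhibition above the mean of all tested compounds plus 3 SD, cutoff set per campaign, cut at about 30% in these data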;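 also: 0% = DMSO wells and 100% = unlabeled Bim-BH3 peptide competitor; inhibitors lower millipolarization by displacing the labeled peptide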
EBV gp42 inh: blocks Epstein-Barr virus glycoprotein 42 binding; Q1HVG2; Fluorescence polarization binding assay, mP read-out; inhibition, % (tested at 21.74 µM); 220,000 compounds, 0.42% hits; AID 1085; in the data active = inhibition above about 50%
Target sequence (Q1HVG2 whole entry, looked up): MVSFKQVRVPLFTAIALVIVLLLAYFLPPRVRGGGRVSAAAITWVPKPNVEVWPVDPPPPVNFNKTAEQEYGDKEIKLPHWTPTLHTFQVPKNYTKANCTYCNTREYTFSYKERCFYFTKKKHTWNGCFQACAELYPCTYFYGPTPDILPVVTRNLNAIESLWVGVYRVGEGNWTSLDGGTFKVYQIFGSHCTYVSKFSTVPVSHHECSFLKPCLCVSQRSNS
E coli Lon conf: confirmation of E. coli Lon protease inhibitors | purified E. coli Lon, fluorescence polarization | shares compounds with E coli Lon inh | inhibition, % at 7.94 µM | 1,400 compounds, 31% hits; in the data active = inhibition above about 16%;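 also: 0% = enzyme with probe and DMSO and 100% = no enzyme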
* marks the source's active call; other numbers are inactive results.

For O=C(NCCCc1ccccc1)C1CC1 the results were MEX-5 binding 1, E coli Lon inh -10, GLD-1 RNA inh 4 and BCLXL inh -4.
`CC(=O)Nc1ccc(OS(=O)(=O)c2ccc(Cl)cc2)cc1` gave MEX-5 binding -2, E coli Lon inh 1, GLD-1 RNA inh 7 and BCLXL inh 3.
Screening CC(=O)OCCn1c2nc(=O)[nH]c(=O)c-2nc2cc(C)c(C)cc21 returned MEX-5 binding inconclusive, E coli Lon inh active, EBV gp42 inh -56 and E coli Lon conf active.
COC(=O)c1ccccc1NS(=O)(=O)c1ccc(Cl)nc1 was read as MEX-5 binding -3, E coli Lon inh 1, GLD-1 RNA inh -3, BCLXL inh 5 and EBV gp42 inh 6.
CC1=CC(C)(C(Cl)(Cl)Cl)C(C)=CC1=NO (stereo unspecified) was read as E coli Lon inh -12.
`Cc1cc(OCC(=O)OCC(=O)NCC2CCCO2)ccc1Cl` (stereo unspecified) gave E coli Lon inh 3, GLD-1 RNA inh 9 and BCLXL inh 0.
CC(=O)c1ccc(NC(=O)CN2C(=O)NC3(CCc4ccccc43)C2=O)cc1 (stereo unspecified) was read as E coli Lon inh 19*, GLD-1 RNA inh 1 and E coli Lon conf -1.
`O=C1NC2c3c(I)sc(I)c3C(=O)C2O1` (stereo unspecified) gave E coli Lon inh 105* and E coli Lon conf 17*.
`CC1CC(C)C(=O)C(C(CC2CC(=O)NC(=O)C2)OC(=O)CC(=O)c2ccccc2)C1` (stereo unspecified) gave E coli Lon inh -7.
For COc1ccc(NC(=O)COc2nsnc2N2CCOCC2)cc1 the results were MEX-5 binding -1, E coli Lon inh -6, GLD-1 RNA inh -1, BCLXL inh 4 and EBV gp42 inh 7.
Screening O=C1CCN(Cc2ccc(O)cc2)CCN1CCO returned MEX-5 binding -3, E coli Lon inh -9, GLD-1 RNA inh 13 and BCLXL inh 6.
Screening CN(C)/C=C1\SC(=S)N(c2ccc(F)cc2)C1=O returned MEX-5 binding 0, E coli Lon inh -5, GLD-1 RNA inh 2, BCLXL inh 8 and EBV gp42 inh -32.
`C=CCOc1ccc(C2OC34CCCCC3C(C#N)(C#N)C2(C#N)C(=N)O4)cc1` (stereo unspecified) gave MEX-5 binding -45*, E coli Lon inh 31*, GLD-1 RNA inh 75*, BCLXL inh 104*, EBV gp42 inh -10 and E coli Lon conf 21*.
`NC(=O)CSc1cn(Cc2cccc(F)c2)c2ccccc12` gave MEX-5 binding 1, E coli Lon inh 26*, GLD-1 RNA inh 0, BCLXL inh 4, EBV gp42 inh 4 and E coli Lon conf -9.
For Cn1c2ccccc2c2cc(/C=N/NC(=O)c3cc(O)cc(O)c3)ccc21 the results were MEX-5 binding 3, E coli Lon inh 6, GLD-1 RNA inh 7 and BCLXL inh 19.
`CC1(C)Cc2cccc(OCC(=O)OCC(=O)Nc3cccc(S(N)(=O)=O)c3)c2O1` gave MEX-5 binding 2, E coli Lon inh -5, GLD-1 RNA inh 7, BCLXL inh -11 and EBV gp42 inh -22.
CCN1CCN(C(=O)CSCc2nc(-c3ccc(OC)c(OC)c3)oc2C)CC1 was read as MEX-5 binding -2, E coli Lon inh 15*, GLD-1 RNA inh 0, BCLXL inh 4, EBV gp42 inh -29 and E coli Lon conf 7.
For CCOc1ccc(N2C(=O)CC(NCC3CCCO3)C2=O)cc1 (stereo unspecified) the results were MEX-5 binding 0, E coli Lon inh 16*, GLD-1 RNA inh -2, BCLXL inh 9, EBV gp42 inh -12 and E coli Lon conf 5.
Screening Cc1ccc(N(CC(O)CN2CCOCC2)S(=O)(=O)c2ccc([N+](=O)[O-])cc2)cc1 (stereo unspecified) returned MEX-5 binding 1, E coli Lon inh 17*, GLD-1 RNA inh -2, BCLXL inh 0 and E coli Lon conf -13.
